Our source for the AC50 and outcome values is PubChem BioAssay (EPA / NIEHS).

Several values for one entry are separate records, joined by “and”; a condition that tells them apart may be missing. Identical values can stand only once. Results filed as inconclusive are left out. Some structures have more than one record in an assay (separate samples or runs), and their calls can disagree. Activity calls are given as the source filed them. How the source made its calls, unless noted: active means hit-call score of the fitted dose curve at least 0.9, where 1 is the maximum; inactive means score below 0.9.

Assay [1] has as its target Bile acid receptor (Homo sapiens) (UniProt Q96RI1). The assay is described as follows: OT_FXR_FXRSRC1_0480: Odyssey Thera (OT) 8-hour HEK293T Protein-Complementation Assay for Farnesoid X receptor/SRC-1 Co-activator (AID 2283383; active means hit-call score of the fitted dose curve at least 0.9, where 1 is the maximum). The essentials: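 Fluorescence intensity read-out, 8 h post-dose, HEK293T protein-fragment complementation; FXR bait and SRC-1 prey each linked to reporter fragments. Activity scored as signal increase over DMSO negative control.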

For assay [2] the target is unchanged. The assay is described as follows: OT_FXR_FXRSRC1_1440: Odyssey Thera (OT) 24-hour HEK293T Protein-Complementation Assay for Farnesoid X receptor/SRC-1 Co-activator (AID 2283384; active means hit-call score of the fitted dose curve at least 0.9, where 1 is the maximum). In outline:
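Fluorescence readout, 24 h post-dose, HEK293T; FXR and SRC-1 fused to complementary reporter fragments, association reconstitutes signal. Positive-direction fit vs DMSO baseline.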

Assay [3] concerns the target Retinoic acid receptor RXR-alpha (Homo sapiens) (UniProt P19793). The assay is described as follows: OT_NURR1_NURR1RXRa_0480: Odyssey Thera (OT) 8-hour HEK293T Protein Complementation Assay for Nurr1/retinoid X receptor (RXR) (AID 2283385; active means hit-call score of the fitted dose curve at least 0.9, where 1 is the maximum). In outline:
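Read-out: fluorescence from protein-fragment complementation between Nurr1 and RXRα in human HEK293T cells, 8 h after dosing. DMSO served as negative control; increased signal counted as activity.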

Assay [4] has as its target Peroxisome proliferator-activated receptor gamma (Homo sapiens) (UniProt P37231). The experiment in a line: OT_PPARg_PPARgSRC1_0480: Odyssey Thera (OT) 8-hour Protein-Complementation Assay for Peroxisome Proliferator-activated Receptor Gamma / SRC-1 Co-activator (AID 2283387; active means hit-call score of the fitted dose curve at least 0.9, where 1 is the maximum). In outline: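 HEK293T transiently transfected with PPARg and SRC-1 fused to Venus YFP fragments, compounds 8 h at 37C. Fixed, Draq5-stained cells imaged; nuclear/cytoplasmic 488 nm fluorescence ratio over at least 350 cells per image; gain fitted versus DMSO.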

Assay [5] shares this target. The assay is described as follows: OT_PPARg_PPARgSRC1_1440: Odyssey Thera (OT) 24-hour Protein-Complementation Assay for Peroxisome Proliferator-activated Receptor Gamma/ SRC-1 Co-activator (AID 2283388; active means hit-call score of the fitted dose curve at least 0.9, where 1 is the maximum). In outline: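 HEK293T transiently transfected with PPARg/SRC-1 split-Venus YFP fusions 48 h before dosing, then treated 24 h at 37C. Fixed cells imaged; nuclear/cytoplasmic 488 nm fluorescence ratio, gain of signal versus DMSO.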

Assay [6] can be described thus: CEETOX_H295R_11DCORT: CeeTox H295R High-throughput Steroidogenesis Assay for 11-Deoxycortisol (11DCORT) (AID 2283432). Particulars: actives raise or lower the signal. In outline:
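H295R cells prestimulated 48 h with 10 uM forskolin, then exposed 48 h to chemical in 0.1% DMSO. 11-Deoxycortisol in medium quantified by HPLC-MS/MS after MTBE extraction; bidirectional fit versus DMSO. MTT viability read in same wells.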

A short description of assay [7]: CEETOX_H295R_OHPREG: CeeTox H295R High-throughput Steroidogenesis Assay for OH-Pregnenolone (OHPREG) (AID 2283434). Particulars: actives raise or lower the signal. In outline:
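Readout: HPLC-MS/MS of 17alpha-hydroxypregnenolone in medium after 48 h chemical exposure of H295R cells pretreated with forskolin. Values fitted bidirectionally relative to DMSO; chemicals reducing viability to 20–70% were retested after 10-fold dilution.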

A short description of assay [8]: CEETOX_H295R_OHPROG: CeeTox H295R High-throughput Steroidogenesis Assay for OH-Progesterone (OHPROG) (AID 2283435). Particulars: actives raise or lower the signal. The essentials:
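HPLC-MS/MS quantification of 17alpha-hydroxyprogesterone secreted by H295R cells after 48 h chemical exposure, following 48 h 10 uM forskolin prestimulation. Gain or loss of signal fitted relative to DMSO. Viability checked by MTT in the same wells.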

Assay [9] is described as follows: CEETOX_H295R_CORTISOL: CeeTox H295R High-throughput Steroidogenesis Assay for Cortisol (AID 2283438).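 Further: cortisol secreted into medium quantified by LC-MS/MS.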 As to conditions: actives raise or lower the signal. In outline:
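Read-out: cortisol in culture medium by reverse-phase C18 HPLC with ESI-positive tandem MS, after MTBE liquid-liquid extraction. Cells: human adrenal H295R, forskolin-primed (10 uM, 48 h) before 48 h chemical exposure in 0.1% DMSO.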

Assay [10] can be described thus: CEETOX_H295R_DOC: CeeTox H295R High-throughput Steroidogenesis Assay for DOC (AID 2283439). Particulars: actives raise or lower the signal. In outline: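 Human adrenocortical H295R cells, passages up to 10, received 10 uM forskolin for 48 h before chemical addition. After another 48 h exposure in 0.1% DMSO, secreted DOC was measured by LC-MS/MS, with gain or loss fitted against DMSO controls.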

Assay [11] is described as follows: CEETOX_H295R_PROG: CeeTox H295R High-throughput Steroidogenesis Assay for Progesterone (PROG) (AID 2283442). As to conditions: actives raise or lower the signal. In outline: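 H295R adrenal cells prestimulated 48 h with 10 uM forskolin, then exposed 48 h to test chemical in 0.1% DMSO. Progesterone in medium quantified by HPLC-MS/MS after MTBE extraction; viability checked by MTT in same wells.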

Read-out in assay [12]: Tumor necrosis factor receptor superfamily member 6 (Homo sapiens) (UniProt P25445)
The experiment in a line: LTEA_HepaRG_FAS: Life Technologies and Expression Analysis (LTEA) Assay for Fas cell surface death receptor (FAS) using HepaRG (AID 2283447). As to conditions: mRNA level, 48 h; actives raise or lower the signal. In outline: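 Differentiated human HepaRG cells, pre-cultured 48 h, were exposed in duplicate for 48 h to 8-point half-log concentrations (top 100 uM, 0.5% DMSO) in serum-free induction medium; FAS mRNA measured by qRT-PCR, normalized to ACTB/GAPDH/POLR2A, bidirectional fit versus DMSO.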

Read-out in assay [13]: Fatty acid synthase (Homo sapiens) (UniProt P49327)
The assay is described as follows: LTEA_HepaRG_FASN: Life Technologies and Expression Analysis (LTEA) Assay for Fatty Acid Synthase (FASN) using HepaRG (AID 2283448). Particulars: mRNA level, 48 h; actives raise or lower the signal. In outline: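 HepaRG, 48 h exposure, 8-pt half-log series top 100 uM, 0.5% DMSO vehicle, duplicates. Readout: FASN transcript by Fluidigm qRT-PCR; housekeeping-normalized; bidirectional curve fit vs DMSO baseline.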

Read-out in assay [14]: Cyclin D2 (CCND2), CCND2 (gene 894)
The assay is described as follows: LTEA_HepaRG_CCND2: Life Technologies and Expression Analysis (LTEA) Assay for Cyclin D2 (CCND2) using HepaRG (AID 2283449).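 Further: CCND2 transcript measured by TaqMan qRT-PCR and normalised to three housekeeping genes.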 As to conditions: mRNA level, 48 h; actives raise or lower the signal. The essentials:
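In this HepaRG study, an eight-point concentration series (max 100 uM, 0.5% DMSO) is applied for 48 h. CCND2 mRNA change is derived by qRT-PCR normalised to ACTB, GAPDH and POLR2A.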

Assay [15] concerns the target Estrogen receptor (Homo sapiens) (UniProt P03372). The assay is described as follows: OT_ERa_GFPERaERE_0480: Odyssey Thera (OT) 8-hour HeLa Transcription Induction Assay for Estrogen Receptor (AID 2283381). In outline:
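GFP-ERE reporter, HeLa, 8 h exposure. Readout: fluorescence microscopy, high-content image analysis. Fit direction positive vs DMSO negative control.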

The target is the same in assay [16]. The assay is described as follows: OT_ERa_GFPERaERE_0120: Odyssey Thera (OT) 2-hour HeLa Transcription Induction Assay for Estrogen Receptor (AID 2283382; active means hit-call score of the fitted dose curve at least 0.9, where 1 is the maximum). In outline:
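Fluorescence microscopy read-out: inducible fluorescent protein reporter in HeLa cells, imaged 2 h post-dose. Signal increase over DMSO negative control fitted as single primary endpoint via high content image analysis.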

Assay [17] can be described thus: CEETOX_H295R_ESTRADIOL: CeeTox H295R High-throughput Steroidogenesis Assay for Estradiol (AID 2283440).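 Further: estradiol secreted into medium quantified by LC-MS/MS after dansyl derivatisation.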 Particulars: actives raise or lower the signal. In outline: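 H295R cells pre-stimulated 48 h with 10 uM forskolin, then exposed 48 h to chemical in 0.1% DMSO. Medium estradiol quantified by MTBE extraction, dansyl derivatisation and HPLC-MS/MS; bidirectional fit versus DMSO; MTT viability required >/=70%.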

Assay [18] is described as follows: CEETOX_H295R_ESTRONE: CeeTox H295R High-throughput Steroidogenesis Assay for Estrone (AID 2283441).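 Further: estrone secreted into medium measured by LC-MS/MS after dansyl derivatization.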 Particulars: actives raise or lower the signal. The essentials:
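Forskolin-stimulated H295R cells are treated 48 h with chemical, and estrone in the medium is measured by LC-MS/MS. Activity is fitted in both directions relative to DMSO controls, with chemicals diluted until MTT viability reaches at least 70%.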

The target in assay [19] is Retinoic acid receptor RXR-alpha (Homo sapiens) (UniProt P19793). The experiment in a line: OT_NURR1_NURR1RXRa_1440: Odyssey Thera (OT) 24-hour HEK293T Protein Complementation Assay for Nurr1/retinoid X receptor (RXR) (AID 2283386; active means hit-call score of the fitted dose curve at least 0.9, where 1 is the maximum). In outline: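 Fluorescence PCA read-out; HEK293T; 24 h post-dose; bait/prey fused to reporter fragments; gain-of-signal fit vs DMSO negative control.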
Chain of Retinoic acid receptor RXR-alpha (Homo sapiens) (P19793 whole entry, looked up, the tested form may be a part): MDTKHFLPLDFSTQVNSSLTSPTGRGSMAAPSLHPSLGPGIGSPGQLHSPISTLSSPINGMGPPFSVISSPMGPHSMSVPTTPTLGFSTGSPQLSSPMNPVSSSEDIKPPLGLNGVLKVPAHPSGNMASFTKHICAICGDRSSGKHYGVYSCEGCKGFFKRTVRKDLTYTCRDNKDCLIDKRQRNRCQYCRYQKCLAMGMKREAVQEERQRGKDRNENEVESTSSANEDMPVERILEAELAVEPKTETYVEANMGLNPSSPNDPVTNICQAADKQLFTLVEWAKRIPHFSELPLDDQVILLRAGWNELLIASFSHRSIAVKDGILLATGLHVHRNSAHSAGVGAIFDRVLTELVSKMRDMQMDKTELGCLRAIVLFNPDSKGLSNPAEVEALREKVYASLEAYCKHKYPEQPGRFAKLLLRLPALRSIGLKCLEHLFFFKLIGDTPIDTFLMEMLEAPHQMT

Chain of Fatty acid synthase (Homo sapiens) (P49327 whole entry, looked up): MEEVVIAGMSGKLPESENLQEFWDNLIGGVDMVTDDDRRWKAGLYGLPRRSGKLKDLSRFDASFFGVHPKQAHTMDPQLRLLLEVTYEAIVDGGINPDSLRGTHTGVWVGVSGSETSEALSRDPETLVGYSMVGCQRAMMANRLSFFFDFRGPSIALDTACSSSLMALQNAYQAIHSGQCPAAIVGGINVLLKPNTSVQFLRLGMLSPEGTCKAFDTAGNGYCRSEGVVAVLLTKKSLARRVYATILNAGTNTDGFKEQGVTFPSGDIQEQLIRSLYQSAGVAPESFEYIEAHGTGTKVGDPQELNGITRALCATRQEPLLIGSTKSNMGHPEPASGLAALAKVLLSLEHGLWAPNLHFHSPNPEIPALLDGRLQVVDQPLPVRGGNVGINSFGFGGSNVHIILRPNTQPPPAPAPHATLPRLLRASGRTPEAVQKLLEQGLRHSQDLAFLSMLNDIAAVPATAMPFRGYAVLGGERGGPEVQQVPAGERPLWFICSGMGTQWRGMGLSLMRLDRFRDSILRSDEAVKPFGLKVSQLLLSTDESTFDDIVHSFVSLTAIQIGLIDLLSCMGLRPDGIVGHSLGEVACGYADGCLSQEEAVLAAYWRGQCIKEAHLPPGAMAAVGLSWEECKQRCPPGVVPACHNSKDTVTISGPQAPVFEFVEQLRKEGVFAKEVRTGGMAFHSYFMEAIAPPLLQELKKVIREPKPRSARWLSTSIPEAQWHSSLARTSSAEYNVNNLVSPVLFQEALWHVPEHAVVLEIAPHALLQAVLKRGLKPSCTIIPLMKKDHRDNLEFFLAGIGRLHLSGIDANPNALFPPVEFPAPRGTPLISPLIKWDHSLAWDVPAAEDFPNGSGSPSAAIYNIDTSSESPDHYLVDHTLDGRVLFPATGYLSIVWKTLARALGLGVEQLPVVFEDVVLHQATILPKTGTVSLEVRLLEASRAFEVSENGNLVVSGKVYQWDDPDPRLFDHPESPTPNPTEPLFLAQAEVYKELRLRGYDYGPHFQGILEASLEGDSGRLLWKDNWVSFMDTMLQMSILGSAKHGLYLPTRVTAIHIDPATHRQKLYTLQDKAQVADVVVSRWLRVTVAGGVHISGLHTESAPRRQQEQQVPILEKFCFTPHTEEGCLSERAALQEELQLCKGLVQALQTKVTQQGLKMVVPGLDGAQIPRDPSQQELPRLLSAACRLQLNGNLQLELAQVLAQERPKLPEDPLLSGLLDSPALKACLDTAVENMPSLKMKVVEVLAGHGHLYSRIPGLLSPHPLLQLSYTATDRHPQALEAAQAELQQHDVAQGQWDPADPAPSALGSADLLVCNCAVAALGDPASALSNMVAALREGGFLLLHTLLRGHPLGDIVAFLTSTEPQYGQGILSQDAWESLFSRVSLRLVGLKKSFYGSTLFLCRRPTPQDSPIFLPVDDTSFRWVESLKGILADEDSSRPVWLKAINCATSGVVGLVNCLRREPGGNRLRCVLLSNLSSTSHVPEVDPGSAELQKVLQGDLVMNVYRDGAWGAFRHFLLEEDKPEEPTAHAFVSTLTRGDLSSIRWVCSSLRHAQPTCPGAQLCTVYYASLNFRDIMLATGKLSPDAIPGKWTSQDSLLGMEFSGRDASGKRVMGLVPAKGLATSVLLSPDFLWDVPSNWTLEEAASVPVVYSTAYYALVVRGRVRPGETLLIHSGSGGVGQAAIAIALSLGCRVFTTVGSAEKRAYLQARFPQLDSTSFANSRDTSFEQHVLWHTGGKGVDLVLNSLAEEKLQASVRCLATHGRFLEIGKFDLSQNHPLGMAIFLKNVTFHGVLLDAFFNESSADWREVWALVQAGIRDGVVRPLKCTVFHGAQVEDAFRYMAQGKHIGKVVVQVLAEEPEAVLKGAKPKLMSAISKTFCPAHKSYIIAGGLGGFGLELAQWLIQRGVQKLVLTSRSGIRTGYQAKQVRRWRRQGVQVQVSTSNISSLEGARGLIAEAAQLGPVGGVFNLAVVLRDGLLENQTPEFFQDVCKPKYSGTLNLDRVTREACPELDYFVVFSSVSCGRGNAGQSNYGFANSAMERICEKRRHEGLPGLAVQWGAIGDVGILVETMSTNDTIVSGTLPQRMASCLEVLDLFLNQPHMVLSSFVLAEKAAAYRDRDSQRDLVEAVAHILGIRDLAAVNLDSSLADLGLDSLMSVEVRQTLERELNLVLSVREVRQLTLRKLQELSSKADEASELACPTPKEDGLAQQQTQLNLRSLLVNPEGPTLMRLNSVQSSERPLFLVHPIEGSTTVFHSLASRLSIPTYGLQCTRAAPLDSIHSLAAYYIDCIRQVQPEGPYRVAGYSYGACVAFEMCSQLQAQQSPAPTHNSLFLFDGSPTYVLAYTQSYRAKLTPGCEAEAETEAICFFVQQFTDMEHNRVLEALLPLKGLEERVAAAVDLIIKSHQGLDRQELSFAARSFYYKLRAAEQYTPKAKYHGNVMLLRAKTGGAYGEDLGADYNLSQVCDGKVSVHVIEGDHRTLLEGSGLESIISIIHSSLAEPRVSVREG
Chain of Estrogen receptor (Homo sapiens) (P03372 whole entry, looked up): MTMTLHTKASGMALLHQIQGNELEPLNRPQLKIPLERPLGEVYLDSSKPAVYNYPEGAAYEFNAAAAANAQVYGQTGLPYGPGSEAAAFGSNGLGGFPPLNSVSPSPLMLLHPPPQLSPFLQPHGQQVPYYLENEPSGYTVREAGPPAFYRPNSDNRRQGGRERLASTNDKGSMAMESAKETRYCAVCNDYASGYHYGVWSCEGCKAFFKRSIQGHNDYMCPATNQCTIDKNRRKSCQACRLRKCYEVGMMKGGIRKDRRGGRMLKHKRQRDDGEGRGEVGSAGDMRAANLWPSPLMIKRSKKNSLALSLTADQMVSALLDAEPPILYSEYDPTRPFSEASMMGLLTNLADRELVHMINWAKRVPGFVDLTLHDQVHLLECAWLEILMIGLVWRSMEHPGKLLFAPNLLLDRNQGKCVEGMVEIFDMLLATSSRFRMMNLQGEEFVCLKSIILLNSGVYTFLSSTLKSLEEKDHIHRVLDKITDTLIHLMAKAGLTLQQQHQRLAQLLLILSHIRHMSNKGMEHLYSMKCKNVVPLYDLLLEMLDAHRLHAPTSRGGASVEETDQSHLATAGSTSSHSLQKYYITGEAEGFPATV
Chain of Peroxisome proliferator-activated receptor gamma (Homo sapiens) (P37231 whole entry, looked up, the tested form may be a part): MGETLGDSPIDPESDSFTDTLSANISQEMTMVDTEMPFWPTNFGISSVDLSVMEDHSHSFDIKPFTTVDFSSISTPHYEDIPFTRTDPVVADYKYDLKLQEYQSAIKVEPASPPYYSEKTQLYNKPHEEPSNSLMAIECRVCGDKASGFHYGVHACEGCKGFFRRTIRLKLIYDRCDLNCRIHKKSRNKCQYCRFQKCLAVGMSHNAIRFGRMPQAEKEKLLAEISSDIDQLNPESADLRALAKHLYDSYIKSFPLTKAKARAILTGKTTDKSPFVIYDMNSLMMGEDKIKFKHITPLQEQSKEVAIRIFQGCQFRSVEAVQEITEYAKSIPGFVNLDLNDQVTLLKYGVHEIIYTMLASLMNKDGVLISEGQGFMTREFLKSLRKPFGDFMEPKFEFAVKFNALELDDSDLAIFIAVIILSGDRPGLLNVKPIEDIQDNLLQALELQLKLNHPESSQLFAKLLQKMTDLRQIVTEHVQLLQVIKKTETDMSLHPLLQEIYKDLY
Chain of Bile acid receptor (Homo sapiens) (Q96RI1 whole entry, looked up, the tested form may be a part): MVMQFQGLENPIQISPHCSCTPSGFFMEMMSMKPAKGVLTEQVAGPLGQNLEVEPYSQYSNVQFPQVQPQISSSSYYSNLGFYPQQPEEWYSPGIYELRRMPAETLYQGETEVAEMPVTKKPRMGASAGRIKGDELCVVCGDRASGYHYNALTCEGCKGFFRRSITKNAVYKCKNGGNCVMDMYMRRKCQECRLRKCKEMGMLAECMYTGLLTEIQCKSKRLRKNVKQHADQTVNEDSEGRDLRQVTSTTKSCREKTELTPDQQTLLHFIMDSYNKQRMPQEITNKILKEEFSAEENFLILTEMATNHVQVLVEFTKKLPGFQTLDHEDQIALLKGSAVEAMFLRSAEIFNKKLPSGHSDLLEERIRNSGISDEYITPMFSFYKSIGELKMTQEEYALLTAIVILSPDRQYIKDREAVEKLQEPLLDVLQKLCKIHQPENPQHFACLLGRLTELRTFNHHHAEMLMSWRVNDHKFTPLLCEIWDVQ

With `Oc1cc(Cl)ccc1Oc1ccc(Cl)cc1Cl`, the AC50 is 11.9 µM (active) in assay [1]; 12 µM (active) in assay [2]; 11.9 µM (active) and 11.6 µM (active) in assay [3]; 69.9 µM (active) in assay [13]. The outcome in assay [4], in assay [5], in assay [6], in assay [7], in [8] and in assay [9] was inactive. Further, the call in assay [10], in [11], in assay [12], in assay [13] and in assay [14] was inactive.

Take `N#Cc1c(Cl)c(Cl)c(Cl)c(C#N)c1Cl`: the outcome in assay [15], in assay [16], in assay [4], in [5], in assay [6] and in assay [7] was inactive. Further, the outcome in assay [8], in assay [9], in assay [10], in assay [17], in assay [18] and in [11] was inactive. Besides, the molecule was classed as inactive in [12] and in [14]. For the same molecule, the AC50 is 76.5 nM (active) in [3] and 35.5 µM (active) in [13].

Regarding `O=C(O)COc1ccc(Cl)cc1Cl`, the molecule was classed as inactive in assay [3], in assay [19], in assay [6], in assay [7], in assay [8] and in assay [9]. Besides, the outcome in assay [10], in assay [11], in assay [12], in assay [13] and in assay [14] was inactive.

Turning to `CCOC1Oc2ccc(OS(C)(=O)=O)cc2C1(C)C` (stereo not given), the figures for the AC50 in [15] and in assay [16] were 55.4 µM (active) and 53.4 µM (active), respectively. The result in assay [3], in assay [19], in assay [4], in assay [5], in [12] and in [13] was inactive. Besides, in [14], the molecule was called inactive.

In the case of `O=C(O)CCCOc1ccc(Cl)cc1Cl`, the call in assay [3], in assay [19], in assay [4], in assay [5], in [12] and in assay [13] was inactive. For the same molecule, in [14], the molecule was called inactive.

For `O=C(NC(=O)c1c(F)cccc1F)Nc1ccc(OC(F)(F)C(F)OC(F)(F)F)c(Cl)c1` (stereo not given), the result in assay [15], in assay [16], in assay [3], in assay [19], in assay [4] and in assay [5] was inactive. Moreover, the outcome in assay [6], in assay [7], in [8], in assay [9], in assay [10] and in [17] was inactive. The call in assay [18], in [11], in assay [12] and in assay [14] was inactive. Moreover, the AC50 in assay [13] was 8.63 µM (active).

For orientation: AC50 means the concentration at which the activity in the assay is half-maximal.
